Laboratory results: PubChem BioAssay (NCI)
About 83,000 compounds went through this panel and 20% of them were active in at least one assay; those are over-represented in the sample as a whole.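 Assay: single dose, 48 h. Readout: percent growth (0 = no net growth; negative = cell death). Active: <10.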 Unmarked numbers belong to inactive results. Calls of active or inactive are those of the source.

Columns and labels:
Assay in all cases: NCI-60 one-dose screen, 48 h (100 = growth as untreated, 0 = no growth, -100 = all killed)
Conditions in all cases: 10 µM
HCT-15 colon = test system: HCT-15 colon
HT29 colon = test system: HT29 colon
SNB-75 CNS = test system: SNB-75 CNS
SNB-19 CNS = test system: SNB-19 CNS
U251 CNS = test system: U251 CNS
PC-3 prostate = test system: PC-3 prostate
SK-MEL-5 melanoma = test system: SK-MEL-5 melanoma
UACC-62 melanoma = test system: UACC-62 melanoma
LOX IMVI melanoma = test system: LOX IMVI melanoma
SK-MEL-28 melanoma = test system: SK-MEL-28 melanoma
SK-MEL-2 melanoma = test system: SK-MEL-2 melanoma
EKVX NSCLC = test system: EKVX NSCLC
SN12C renal = test system: SN12C renal
UO-31 renal = test system: UO-31 renal
TK-10 renal = test system: TK-10 renal
ACHN renal = test system: ACHN renal
CAKI-1 renal = test system: CAKI-1 renal
A498 renal = test system: A498 renal
MOLT-4 leukemia = test system: MOLT-4 leukemia
CCRF-CEM leukemia = test system: CCRF-CEM leukemia

COc1cc(-c2nc3ccccc3o2)cc(CN2CCCCC2)c1O
growth (HCT-15 colon): 41.4%
growth (HT29 colon): 87.2%
growth (SNB-75 CNS): 57.6%
growth (SNB-19 CNS): 83.3%
growth (U251 CNS): 47.5%
growth (PC-3 prostate): 41.8%
growth (SK-MEL-5 melanoma): -83.3% (active)
growth (UACC-62 melanoma): -15.3% (active)
growth (LOX IMVI melanoma): -18.6% (active)
growth (SK-MEL-28 melanoma): 59.5%
growth (SK-MEL-2 melanoma): 89.3%
growth (EKVX NSCLC): 66.5%
growth (SN12C renal): 62.1%
growth (UO-31 renal): 43.9%
growth (TK-10 renal): 129%
growth (ACHN renal): 64.8%
growth (CAKI-1 renal): 85.2%
growth (A498 renal): 55.2%
growth (MOLT-4 leukemia): 48.8%

COc1ccc(-c2cc(-c3ccc(Cl)cc3)nc(SCCCC(=O)NO)n2)cc1OC
growth (HCT-15 colon): -4% (active)
growth (HT29 colon): 6.66% (active)
growth (SNB-75 CNS): 2.56% (active)
growth (SNB-19 CNS): 14.8%
growth (U251 CNS): 12.4%
growth (PC-3 prostate): -5.41% (active)
growth (SK-MEL-5 melanoma): -55.9% (active)
growth (UACC-62 melanoma): -60.1% (active)
growth (LOX IMVI melanoma): -64.8% (active)
growth (SK-MEL-28 melanoma): 20.5%
growth (SK-MEL-2 melanoma): 13.3%
growth (EKVX NSCLC): -13.8% (active)
growth (SN12C renal): 6.47% (active)
growth (UO-31 renal): -53.2% (active)
growth (TK-10 renal): 17.8%
growth (ACHN renal): -19.7% (active)
growth (CAKI-1 renal): -5.05% (active)
growth (A498 renal): -40.1% (active)
growth (MOLT-4 leukemia): 9.38% (active)

COc1ccc2c(c1)C(=O)/C(=C/c1cccc(OCC(=O)c3ccc([N+](=O)[O-])cc3)c1)CO2
growth (HCT-15 colon): -37.6% (active)
growth (HT29 colon): 6.81% (active)
growth (SNB-75 CNS): 55.5%
growth (SNB-19 CNS): 90.1%
growth (U251 CNS): 22.4%
growth (PC-3 prostate): 22.5%
growth (SK-MEL-5 melanoma): 15.8%
growth (UACC-62 melanoma): 46.7%
growth (LOX IMVI melanoma): -100% (active)
growth (SK-MEL-28 melanoma): 43.9%
growth (SK-MEL-2 melanoma): -47.3% (active)
growth (EKVX NSCLC): 75.6%
growth (SN12C renal): 65.6%
growth (UO-31 renal): -68% (active)
growth (TK-10 renal): 3.16% (active)
growth (ACHN renal): 51.8%
growth (CAKI-1 renal): 16.3%
growth (A498 renal): 79.5%
growth (CCRF-CEM leukemia): -11.8% (active)
growth (MOLT-4 leukemia): -38% (active)

O=c1oc2c(cc1-c1ccc(F)cc1)C(O)Oc1ccccc1-2 (configuration not stated)
growth (HCT-15 colon): 63.4%
growth (HT29 colon): 66.8%
growth (SNB-75 CNS): 63.4%
growth (SNB-19 CNS): 95.9%
growth (U251 CNS): 67.4%
growth (PC-3 prostate): 92.9%
growth (SK-MEL-5 melanoma): 34.8%
growth (UACC-62 melanoma): 44.5%
growth (LOX IMVI melanoma): 77.8%
growth (SK-MEL-28 melanoma): 88.6%
growth (SK-MEL-2 melanoma): 76.1%
growth (EKVX NSCLC): 51.2%
growth (SN12C renal): 95.4%
growth (UO-31 renal): 84.1%
growth (TK-10 renal): 72.3%
growth (ACHN renal): 94.4%
growth (CAKI-1 renal): 74%
growth (A498 renal): 89.5%
growth (CCRF-CEM leukemia): 113%
growth (MOLT-4 leukemia): 68.3%

CCN(CC)c1ccc(/C=C2\SC(=O)C(Nc3nnc(-c4cccnc4SCc4ccccc4)o3)C2=O)cc1 (configuration not stated)
growth (HCT-15 colon): 15.2%
growth (HT29 colon): 3.09% (active)
growth (SNB-75 CNS): 44.1%
growth (SNB-19 CNS): 63.5%
growth (U251 CNS): 3.89% (active)
growth (PC-3 prostate): 16.9%
growth (SK-MEL-5 melanoma): 27.4%
growth (UACC-62 melanoma): 30.2%
growth (LOX IMVI melanoma): 42.3%
growth (SK-MEL-28 melanoma): 50.8%
growth (SK-MEL-2 melanoma): 33.8%
growth (EKVX NSCLC): 55.8%
growth (SN12C renal): 61.4%
growth (UO-31 renal): 53.7%
growth (TK-10 renal): 44.3%
growth (ACHN renal): 51.2%
growth (CAKI-1 renal): 41.2%
growth (A498 renal): 9.41% (active)
growth (CCRF-CEM leukemia): 50.6%
growth (MOLT-4 leukemia): 61.9%

Cc1ccc(-n2nnnc2N)c(C)c1
growth (HCT-15 colon): 106%
growth (HT29 colon): 123%
growth (SNB-75 CNS): 101%
growth (SNB-19 CNS): 113%
growth (U251 CNS): 99.5%
growth (PC-3 prostate): 105%
growth (SK-MEL-5 melanoma): 115%
growth (UACC-62 melanoma): 96.4%
growth (LOX IMVI melanoma): 93.8%
growth (SK-MEL-28 melanoma): 112%
growth (SK-MEL-2 melanoma): 114%
growth (EKVX NSCLC): 98.5%
growth (SN12C renal): 113%
growth (UO-31 renal): 94.6%
growth (TK-10 renal): 136%
growth (ACHN renal): 102%
growth (CAKI-1 renal): 94.5%
growth (A498 renal): 80%
growth (CCRF-CEM leukemia): 112%
growth (MOLT-4 leukemia): 109%

N#Cc1c(-c2ccc(Cl)cc2)csc1NC(=O)Nc1ccc(Cl)c(C(F)(F)F)c1
growth (HCT-15 colon): 4.52% (active)
growth (HT29 colon): 1.62% (active)
growth (SNB-75 CNS): 36.5%
growth (SNB-19 CNS): 31.6%
growth (U251 CNS): 2.57% (active)
growth (PC-3 prostate): 1.89% (active)
growth (SK-MEL-5 melanoma): -24.2% (active)
growth (UACC-62 melanoma): 16.2%
growth (LOX IMVI melanoma): 11.7%
growth (SK-MEL-28 melanoma): 28.4%
growth (SK-MEL-2 melanoma): 5.43% (active)
growth (EKVX NSCLC): 11.9%
growth (SN12C renal): 14.4%
growth (UO-31 renal): 28.2%
growth (TK-10 renal): 10.3%
growth (ACHN renal): 3.38% (active)
growth (CAKI-1 renal): 13.5%
growth (A498 renal): 35.6%
growth (MOLT-4 leukemia): 1.45% (active)
